SW480 rereplic – A quantitative high throughput screen for small molecules that induce DNA re-replication in SW480 colon adenocarcinoma cells | hit rate 1.8% among 340,000 | SW480 DNA re-replication, Hoechst DNA content imaging, 48 h | Potency, µM (top dose mostly 46.1 µM), inactives show at the highest dose re-replication activation, most hits filed as activators; also: potency is read from the fitted curve at half-maximal effect; % of control where 0% means no effect; nearly all actives have a fitted effect of over 55% in size
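Image-based read-out: total Hoechst fluorescence of nuclei (405 nm excitation, 500-530 nm emission), with hits raising the fraction of high-intensity nuclei. SW480 colon cells incubated 48 hr with compounds at 37 C.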
RORg inh – qHTS for inhibitors of ROR gamma transcriptional activity; Potency, µM (top dose mostly 53.6 µM), inactives show at the top dose activity change, negative = inhibition, usual class: inhibitors; hit rate 5.4% among 310,000; Drosophila S2 Gal4-RORgamma UAS-luciferase reporter, 20 h; AID 2551, 2010; Nuclear receptor ROR-gamma (Mus musculus), P51450; also: potency is read from the fitted curve at half-maximal effect; % is scaled to controls: 0 for no effect and ±100 for the full control effect; nearly all actives have a fitted effect of over 60% in size
Target sequence (P51450 whole entry, looked up, the tested form may be a part): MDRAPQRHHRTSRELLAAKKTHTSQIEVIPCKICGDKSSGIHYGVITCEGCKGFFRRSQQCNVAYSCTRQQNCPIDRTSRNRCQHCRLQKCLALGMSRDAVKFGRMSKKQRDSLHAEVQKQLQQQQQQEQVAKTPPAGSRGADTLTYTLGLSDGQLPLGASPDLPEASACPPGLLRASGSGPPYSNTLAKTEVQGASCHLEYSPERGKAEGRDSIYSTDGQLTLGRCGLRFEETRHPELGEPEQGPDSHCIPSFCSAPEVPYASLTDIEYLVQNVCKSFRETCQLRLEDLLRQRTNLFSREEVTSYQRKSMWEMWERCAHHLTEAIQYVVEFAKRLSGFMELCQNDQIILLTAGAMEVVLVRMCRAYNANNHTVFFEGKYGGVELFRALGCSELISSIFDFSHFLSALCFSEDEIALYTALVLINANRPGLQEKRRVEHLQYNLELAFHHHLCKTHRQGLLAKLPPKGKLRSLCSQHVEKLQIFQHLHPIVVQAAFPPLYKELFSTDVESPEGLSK
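Using a luciferase readout, inhibitors were identified by reduced reporter activity in Drosophila cells coexpressing a copper-inducible Gal4–ROR gamma fusion and UAS-driven Photinus luciferase, incubated 20 hr after 700 uM copper sulfate.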
Gal4-VP16 FLuc – VP16 counterscreen qHTS for inhibitors of ROR gamma transcriptional activity; Drosophila S2 Gal4-VP16 UAS-luciferase, luminescence, 20 h; Potency, µM (doses to about 53.6 µM), for inactives: at the highest dose activity, negative = inhibition, most hits filed as inhibitors; hit rate 3.5% among 310,000; AID 2546, 2010;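 also: Gal4-VP16 expression switched on by copper sulfate through the metallothionein promoter; potency is read from the fitted curve at half-maximal effect; % is scaled to controls: 0 for no effect and ±100 for the full control effect; nearly all actives have a fitted effect of over 50% in size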
MCF10A rereplic – A quantitative high throughput screen for small molecules that induce DNA re-replication in MCF 10a normal breast cells; MCF 10A DNA re-replication, Hoechst nuclear intensity, 48 h; Potency, µM (highest dose often 46.1 µM), for the others: at the highest dose activity, positive = re-replication, hits mostly activators; hit rate 2.9% among 350,000; also: potency is read from the fitted curve at half-maximal effect; % of control where 0% means no effect; nearly all actives have a fitted effect of over 50% in size
IL-1B inflam inh – qHTS for Inhibitors of Inflammasome Signaling: IL-1-beta AlphaLISA Primary Screen. hit rate 4.7% among 360,000. THP-1 LPS/ATP IL-1B secretion, AlphaLISA, 16 h; stronger effect = lower value. activity change, % at 57.5 µM; in the data active = activity change below about -50%; inconclusive = mostly about -30% to -49%; also: % is scaled to controls: 0 for no effect and ±100 for the full control effect
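THP-1 cells pretreated 1 hr with compounds (up to 57.5 uM final), then stimulated with LPS (250 ng/mL final) plus ATP (1.25 mM final); secreted IL-1B measured by AlphaLISA after 16 hr, decreased signal indicating inhibition.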
Numbers without * were called inactive; i = inactive; u = inconclusive; x = no result given; [ ] = dose if it differs, or a comment. Compounds with a hit are over-represented: about 11% of the library has one in this group of screens. Unless noted, calls follow the shape of the dose curve; as a rule, active = well fitted curve in the direction sought with a large enough effect; inconclusive = small, poorly fitted or top-dose-only effect, or another doubt; inactive = no such curve, though single readings can be large; an effect the other way counts as inactive or inconclusive.

SMILES | SW480 rereplic | RORg inh | Gal4-VP16 FLuc | MCF10A rereplic | IL-1B inflam inh
CCCCC(=O)NC(=S)Nc1cc(C(=O)O)ccc1OC | -25% | -30% | 4% | -9% | 0
CN(C)c1oc(-c2ccccc2)nc1C#N | -9% | 10% | 0% | -4% | -13
COc1ccc2c(c1)CCC/C2=N\Nc1nc(C(=O)NN)cs1 | -14% | 3.5µM* | 13µM* | -19% | x
Oc1c(Cl)cc(Cl)cc1/C=N/c1nccs1 | -1% | 13µM* | u | 15µM* | -13
O=C(NC(C(=O)c1ccccc1)c1ccccc1)c1ccccc1 (configuration not stated) | 7% | x | x | -3% | 15
COc1ccc2cc(C(=O)/C=C/c3cc(OC)c(OC)c(OC)c3)ccc2c1 | 21µM* | -25% | 11% | 13µM* | -62*
CN1C[C@@H]2C(c3ccc(C(F)(F)F)cc3)C3(c4ccc(C#N)cc4)CC2(C3)[C@H]1c1ccccc1 (some centres not stated) | -4% | 31% | -1% | 3% | 3
CCCc1nc2oc3c(Cl)ncnc3c2c2c1CCCC2 | -65% | 5% | -3% | u | 4
CCCC(c1nnnn1Cc1ccco1)N1CCN(c2cc(Cl)ccc2C)CC1 (configuration not stated) | 2% | -45% | 3% | 25µM* | -2
FC(F)(F)c1cnc2c(c1)[nH]c(=S)n2-c1ccc(Cl)cc1 | -4% | 7.9µM* | u | u | -28
CN(C)c1ccc(-c2cncnc2NCCc2cnc[nH]2)cc1 | x | -10% | 3% | x | x
Cn1c(CN2CCCCC2)nc2cc(NC(=O)c3ccc(Cl)cc3)ccc21 | u | -21% | 0% | 23µM* | u
O=C(N/N=C\C=C\c1ccc2c(c1)OCO2)c1cccnc1 | u | 5.6µM* | 11µM* | -8% | -1
O=[N+]([O-])c1ccc(-c2ccc(/C=N/Nc3nc(N4CCCCC4)nc(N4CCCCC4)n3)o2)cc1 | 6% | -7% | 0% | 23% | 14
O=c1cc(-c2ccc3c(c2)OCO3)oc2ccccc12 | 3% | u | 15% | 28% | 24
CC(Oc1ccc(Br)cc1)C(=O)N(C)CC(=O)Nc1ccc(N2CCOCC2)cc1 (configuration not stated) | -12% | x | x | 4% | 0
CNc1ccccc1C(C)(C)c1cc(-c2cc(C)cc(C)c2)no1 | u | -5% | 0% | u | -9
COc1cc(C=O)ccc1OCC(=O)Nc1ccc2c(c1)OCO2 | -7% | 0% | -1% | 7% | -24
CC(C)Oc1cccc(C(=O)NC(=S)Nc2cccc(C(F)(F)F)c2)c1 | 8% | 6.3µM* | u | 0% | -9
CCCC(=O)c1cc(F)c(N2CCN(S(=O)(=O)c3ccccc3)CC2)cc1C | 4% | 0% | -10% | -6% | -59*
CC(Nc1cc(N2CCN(S(C)(=O)=O)CC2)ccc1[N+](=O)[O-])c1ccccc1 (configuration not stated) | -5% | 20% | 1% | -12% | -52*
O=C(N/N=C/c1c[nH]c2ccccc12)c1cc(-c2ccccc2)n[nH]1 | -11% | 20% | 2% | 17% | -66*
COc1ccc(CCN2CC(C(=O)N(C)Cc3ccc(C)o3)CCC2=O)cc1 (configuration not stated) | -15% | 30% | -1% | -3% | 4
O=C(CN1C(=O)NC2(CCCCC2)C1=O)N1CCN(S(=O)(=O)c2cccc([N+](=O)[O-])c2)CC1 | 0% | x | x | -32% | 11
CCNC(=S)N/N=C1\C(=O)c2cccc3cccc1c23 | -3% | 3.2µM* | 4.5µM* | 21µM* | 14
SMILES | SW480 rereplic | RORg inh | Gal4-VP16 FLuc | MCF10A rereplic | IL-1B inflam inh
CC(CC(=O)Nc1ccc2c(c1)c(=O)n(C)n2Cc1ccc(Cl)cc1)C(F)(F)F (configuration not stated) | x | x | x | x | -17
CC(C)(C)c1ccc(C(=O)N2CCC2(C)C(=O)NCc2cccc3ccccc23)cc1 (configuration not stated) | x | x | x | x | 0
CCOC(=O)c1nnc(-c2ccccc2)nc1NC | -3% | 12% | -10% | 2% | 19
Cn1nc(-c2ccccc2)c(CSc2ccccc2)c1Cl | u | 18% | 3% | 13µM* | -3
CC(=O)Nc1cc(-c2ccc(F)cc2)[nH]n1 | -4% | 13% | -15% | -1% | 33
O=S(=O)(NCC(O)c1ccccc1)c1ccc(-c2ccccn2)s1 (configuration not stated) | 23µM* | 49% | -6% | u | -9
COc1ccccc1NS(=O)(=O)c1cccc(C(=O)N/N=C/c2ccc(C)o2)c1 | 5% | 11µM* | 14µM* | 0% | -11
CCCNC(=O)C(Cc1ccccc1)NC(=O)c1ccccc1 (configuration not stated) | 8% | x | x | 0% | 43
COC(=O)/C=C1\OCc2cc(OC)c(OC)cc21 | x | x | x | x | -9
CN1CCN(CC(=O)Nc2ccc(Oc3ccccc3)cc2)CC1 | -5% | -4% | 0% | u | 2
COc1ccc(C2/C=C\CN(C(=O)C3CCCCC3)C(Cc3ccccc3)C(=O)N2Cc2ccc(F)cc2)cc1 (configuration not stated) | x | 13% | -11% | x | x
O=c1c2cc(Cl)ccc2[nH]c(=S)n1Cc1ccccn1 | -2% | 2.2µM* | 3.2µM* | 4% | 23
COc1ccc(C(=O)NC(C(=O)N2CCN(C/C=C/c3ccccc3)CC2)C(C)C)cc1 (configuration not stated) | x | x | x | x | -25
O=S(=O)(NCCNc1ncc(C(F)(F)F)cc1Cl)C(F)(F)F | 9% | u | u | u | -55*
O=[N+]([O-])c1nn(-c2ccc3c(c2)OCCO3)n(O)c1=NCc1ccc(F)cc1 | 14% | 23%[10 µM] | -12% | u | -76*
O=C(NC(=S)N1CCN(c2nc(-c3ccccc3)cs2)CC1)c1cccnc1 | u | 0.11µM* | 0.0079µM* | u | 0
COc1cc2c(c(OC)c1OC)-c1c(cc3c(c1OC)OCO3)CC(C)C(C)(O)C2OC(=O)c1ccccc1 (configuration not stated) | x | 35% | 3% | x | x
CCCCCCCCCCCCN1[C@@H](CC(=O)O)c2cc(C(F)(F)F)ccc2S1(=O)=O | 23% | x | x | 16µM* | 0
OCC1CCCN(c2nc(CN3CCCCC3)nc3scc(-c4ccccc4)c23)C1 (configuration not stated) | u | -25% | 0% | 14% | -6
CS(=O)(=O)c1nc(S(=O)(=O)c2ccc(Cl)cc2)c(N2CCCCC2)s1 | u | 6% | -8% | 4% | -63*
Cc1ccc2cc(CN(c3ccccc3C)S(=O)(=O)c3ccccc3)c(=O)[nH]c2c1 | 21µM* | 8% | -12% | u | 21
C=CC[C@@](C(C)=O)(C(=O)OC)C(NC(=O)OC(C)(C)C)c1ccccc1 (some centres not stated) | x | 2% | 2% | x | x

Bioassay records as filed in PubChem.
